Screening data (PubChem)
Most compounds without a hit are left out; they make up all but 10% or so of the library.
JMJD2A Tudor = qHTS Assay for Inhibitors of JMJD2A-Tudor Domain; Lysine-specific demethylase 4A (Homo sapiens), O75164; Potency, µM (doses to about 114 µM), actives largely listed as inhibitors; AID 504339, 2011; 390,000 tested, 4.4% active; AlphaScreen JMJD2A-Tudor / H3K4me3 peptide binding; note: nearly all actives have a fitted effect of over 50% in size
Target sequence (O75164 whole entry, looked up, the tested form may be a part): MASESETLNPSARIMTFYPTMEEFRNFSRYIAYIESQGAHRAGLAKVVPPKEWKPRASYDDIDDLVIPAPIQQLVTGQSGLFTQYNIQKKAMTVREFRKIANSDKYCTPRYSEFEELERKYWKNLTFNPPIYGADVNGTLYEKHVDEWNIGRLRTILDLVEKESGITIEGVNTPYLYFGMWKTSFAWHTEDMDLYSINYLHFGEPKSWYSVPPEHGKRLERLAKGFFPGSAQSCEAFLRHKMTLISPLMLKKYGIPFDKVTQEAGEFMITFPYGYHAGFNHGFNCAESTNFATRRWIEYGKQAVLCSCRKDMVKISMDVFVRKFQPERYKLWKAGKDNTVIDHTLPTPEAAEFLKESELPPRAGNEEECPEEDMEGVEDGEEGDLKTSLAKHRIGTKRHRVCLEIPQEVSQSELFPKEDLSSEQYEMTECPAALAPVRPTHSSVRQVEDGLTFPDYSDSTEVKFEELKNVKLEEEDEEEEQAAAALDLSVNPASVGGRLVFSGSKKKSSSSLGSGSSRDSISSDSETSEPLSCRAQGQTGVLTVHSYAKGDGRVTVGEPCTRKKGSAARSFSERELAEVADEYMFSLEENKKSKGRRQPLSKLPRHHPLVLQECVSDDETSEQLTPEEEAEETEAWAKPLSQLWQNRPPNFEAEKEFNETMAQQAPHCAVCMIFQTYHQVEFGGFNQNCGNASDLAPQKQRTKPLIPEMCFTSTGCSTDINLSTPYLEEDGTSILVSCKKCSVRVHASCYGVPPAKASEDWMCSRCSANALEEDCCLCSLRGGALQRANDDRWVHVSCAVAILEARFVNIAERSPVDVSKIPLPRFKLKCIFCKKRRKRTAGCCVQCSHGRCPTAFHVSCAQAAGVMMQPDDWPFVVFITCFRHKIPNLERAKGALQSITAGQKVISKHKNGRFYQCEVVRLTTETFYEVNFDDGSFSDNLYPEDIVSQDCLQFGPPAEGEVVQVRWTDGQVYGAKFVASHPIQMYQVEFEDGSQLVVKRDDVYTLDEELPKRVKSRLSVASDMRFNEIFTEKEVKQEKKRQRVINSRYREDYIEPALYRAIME
G9a block = qHTS Assay for Inhibitors of Histone Lysine Methyltransferase G9a. Histone-lysine N-methyltransferase EHMT2 (Homo sapiens), Q96KQ7. G9a H3K9 monomethylation, AlphaScreen, 2 h. Potency, µM (doses to about 102 µM), usual class: inhibitors. 350,000 tested, 8.8% active. AID 504332, 2011; note: nearly all actives have a fitted effect of over 75% in size
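Readings reflect AlphaScreen signal from monomethyl-H3K9 antibody detection. HMT at 20 nM; substrate b-H3K9 500 nM; cofactor SAM 20 uM; 2 h RT reaction; compounds tested as titrations in qHTS with 15 min preincubation.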
HP1b binding inh = HTS for Inhibitors of HP1-beta Chromodomain Interactions with Methylated Histone Tails; Chromobox protein homolog 1 (Homo sapiens), P83916; AlphaScreen HP1-beta / biotin-H3K9me3 peptide binding; Potency, µM (highest dose often 114 µM), hits mostly inhibitors; 390,000 tested, 0.56% active; AID 540317, 2011; note: nearly all actives have a fitted effect of over 70% in size
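Compound inhibition of the preformed complex between 50 nM HP1-beta and 50 nM biotinylated H3K9me3 peptide was read by AlphaScreen. Buffer was PBS pH 7.4 with 0.01% Tween-20. Incubations ran 30 min at room temperature, with 10 ug/mL donor/acceptor beads.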
GLS inhibitor = qHTS for Inhibitors of Glutaminase (GLS) | GLS enzymatic activity, qHTS titration | 410,000 tested, 0.21% active | Potency, µM (highest dose often 45.5 µM), hits mostly inhibitors | Glutaminase kidney isoform, mitochondrial (Homo sapiens), O94925 | AID 624170, 2012
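Two-point fluorescence kinetic (t0, 30 min RT) for hKGA; glutamate detected via glutamate oxidase–HRP–Amplex Red. Substrate: 1 mM L-glutamine solution; buffer 45 mM KH2PO4, pH 8.2.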
BAZ2B inh = qHTS Assay for Inhibitors of BAZ2B; Bromodomain adjacent to zinc finger domain protein 2B (Homo sapiens), Q9UIF8; AlphaScreen BAZ2B-H3K14Ac peptide displacement; Potency, µM (top dose mostly 114 µM), usual class: inhibitors; 360,000 tested, 4.4% active; note: nearly all actives have a fitted effect of over 60% in size
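In this displacement format the biotinylated H3(5-23) peptide acetylated at Lys14 serves as ligand at 50 nM, with BAZ2B at 50 nM in PBS pH 7.4 containing 0.01% Tween-20. Donor and acceptor beads are 10 ug/mL final.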
Large screens that a line does not name were inactive; ! = a repeat was not active. Calls come from the whole dose curve; as a rule, active = well fitted curve in the direction sought with a large enough effect; inconclusive = small, poorly fitted or top-dose-only effect, or another doubt; inactive = no such curve, though single readings can be large; an effect the other way counts as inactive or inconclusive.

COc1cc(OC)cc(-c2cc3ccccc3c(=O)o2)c1	none (no result: G9a block, BAZ2B inh)
CN(CCc1ccccn1)C(=O)CC1C(=O)NCCN1Cc1ccc(-c2ccccc2)cc1 (centres undefined)	G9a block 56µM
Cc1nnc(NC(=O)c2cc(-c3ccco3)nc3ccccc23)s1	G9a block 40µM, BAZ2B inh 40µM (no result: JMJD2A Tudor, HP1b binding inh, GLS inhibitor)
C/C=C/C(=O)Nc1cccc(C2=NOC3(C2)C[C@@H](C(N)=O)N(C(=O)c2cc([N+](=O)[O-])cc([N+](=O)[O-])c2C)C3)c1 (some centres undefined)	none
NC(=O)N/N=C/c1ccc(-c2ccc(S(=O)(=O)Nc3ncccn3)cc2)o1	G9a block 11µM
COCCn1c(SCC(=O)N2CCCCCC2)nnc1-c1ccco1	none
Cc1c(Cl)cccc1NC(=O)c1cccc(NC(=O)CCC(=O)O)c1	none
CCOC(=O)c1c(NC(=O)CSc2nc3ccccc3[nH]2)sc2c1CC(C)(C)NC2(C)C	G9a block 40µM
COc1ccccc1/C=C/C=N/n1c(-c2ccc(F)cc2)n[nH]c1=S	G9a block 3.98µM
CC1(C(=O)NNC(=O)c2ccc(=O)oc2)CC1Br (centres undefined)	G9a block 50.1µM
O=C(O)CCc1ccc(-c2ccccc2)n1-c1cccc(Br)c1	JMJD2A Tudor inconclusive, G9a block 15.8µM, BAZ2B inh inconclusive
O=C(O)CCNS(=O)(=O)c1cccc(Br)c1	none
COc1ccc(-c2nn(-c3ccccc3)cc2CNCCN2CCOC2=O)c(F)c1	none
c1ccc(-n2cnc3ccccc32)cc1	none
CCc1ccccc1NC(=O)c1nnn(CC(=O)Nc2cccc(C)c2)c1N	none
O=C(NCc1ccccc1)C(c1ccncc1)N(C(=O)c1ccccn1)c1ccccc1 (centres undefined)	JMJD2A Tudor 25.1µM, G9a block 22.4µM, BAZ2B inh 50.1µM
COC(=O)c1c(N2C(=O)[C@H]3[C@@H](C2=O)[C@]2(C(=O)Nc4ccc(C)cc42)N2CCC[C@@H]32)sc(C)c1C	none (no result: JMJD2A Tudor, HP1b binding inh, GLS inhibitor)
CC(C)(C)NC(=O)C(=O)NNC(=O)c1ccccc1	JMJD2A Tudor 8.9µM, G9a block inconclusive, BAZ2B inh inconclusive
COc1cc(OC)c(OC)cc1/C=C1\CCC/C(=C\c2cc(OC)c(OC)cc2OC)C1=O	JMJD2A Tudor 28µM, G9a block 40µM, HP1b binding inh 32µM, BAZ2B inh 28µM
Nc1ccc(NC(=O)c2ccc(C(=O)Nc3ccc(N)cc3)cc2)cc1	JMJD2A Tudor 56µM, BAZ2B inh 71µM
Cc1nc(SCCC(C)C)c([N+](=O)[O-])[nH]1	G9a block 28µM
CC(=O)c1c(C)[nH]c(C(=O)OCC(=O)Nc2cccc(S(=O)(=O)N(C)C)c2)c1C	BAZ2B inh 50µM
Cc1c(Nc2cc(Cl)c3nonc3c2[N+](=O)[O-])c(=O)n(-c2ccccc2)n1C	G9a block 7.1µM
O=C1c2cc(O)cc(O)c2C(=O)c2c1cc(O)c([C@@H](CO)CCO)c2O	JMJD2A Tudor 79.4µM, HP1b binding inh inconclusive (no result: G9a block, BAZ2B inh)
CC(=O)c1cccc(NC(=O)C2Cc3c(-c4cccc(C(C)=O)c4)ccnc3O2)c1 (centres undefined)	none (no result: JMJD2A Tudor, G9a block, HP1b binding inh, BAZ2B inh)
Nn1c(SCc2cn3ccccc3n2)nnc1-c1ccncc1	none
CCCC(CCC(=O)Nc1ccc(C(=O)OCC)cc1)C(=O)O (centres undefined)	none
CC(C)n1c(-c2ccco2)csc1=Nc1cccnc1	JMJD2A Tudor 56.2µM, G9a block 12.6µM, HP1b binding inh inconclusive, BAZ2B inh 28.2µM
COc1ccc(C2=CC(=O)CC(c3ccc(OC)cc3)C2)cc1 (centres undefined)	none
Cc1ccc(/C(O)=C2/C(=O)C(=O)N(c3ccccn3)C2c2ccc([N+](=O)[O-])cc2)cc1 (centres undefined)	G9a block 70.8µM
CCN(c1ccccc1)S(=O)(=O)c1nnc(NC(=O)c2cccs2)s1	G9a block inconclusive, BAZ2B inh inconclusive
CC(=O)Nc1ccc(NC(=O)CSC2=NS(=O)(=O)c3cc(F)ccc3N2)cc1	G9a block inconclusive, BAZ2B inh inconclusive
Cc1ccccc1Nc1c(-c2ccco2)nc2c(C)cccn12	JMJD2A Tudor inconclusive, G9a block 14.1µM, HP1b binding inh inconclusive, BAZ2B inh 25.1µM
Cc1ccc(C2C(C#N)=C(N)Oc3nc(-c4ccccc4)[nH]c32)o1 (centres undefined)	G9a block 50µM
Cc1cc(-c2n[nH]c(=S)n2/N=C/c2cccc(O)c2)n[nH]1	JMJD2A Tudor 3.16µM, G9a block 2.24µM, HP1b binding inh inconclusive, GLS inhibitor inconclusive
CC(C)Cn1c(SCC(=O)N(C)c2c(N)n(Cc3ccccc3)c(=O)[nH]c2=O)nc2ccccc21	G9a block 16µM, HP1b binding inh inconclusive
CCC(=O)Nc1ccc(Br)cn1	none
Cc1ccc(C(=O)O)cc1N1C(=O)c2cccc3c([N+](=O)[O-])ccc(c23)C1=O	JMJD2A Tudor 56µM, G9a block 25µM, GLS inhibitor inconclusive, BAZ2B inh 50µM
C=CCN1C(=O)C2(NNc3ccccc3O2)c2ccccc21 (centres undefined)	JMJD2A Tudor inconclusive, G9a block 16µM, BAZ2B inh inconclusive
O=C(CNC(=S)N(Cc1ccccc1)Cc1ccccc1F)NCCc1ccc(Cl)cc1	none
COc1ccc(N=C2NC(=O)/C(=C/c3ccco3)S2)cc1	G9a block 45µM, BAZ2B inh 40µM
COc1ccc(CN(C)C(=O)Cn2ccsc2=N)cc1OC	none
NC(=O)[C@@H]1CCCCNc2c(F)cc([N+](=O)[O-])cc2C(=O)N[C@@H](CC(=O)O)C(=O)NCC(=O)N1	G9a block inconclusive
COC(=O)c1ccccc1NC(=O)NC1CCN(Cc2ccccc2)CC1	none
COc1ccc(CCNCc2ccccc2N2CCCC2)cc1	JMJD2A Tudor 20µM, G9a block inconclusive, BAZ2B inh 56µM
S=c1[nH]nc(-c2cc(-c3ccccc3)n[nH]2)n1/N=C/C=C/c1ccccc1	JMJD2A Tudor inconclusive, G9a block 8.9µM
Cc1c(C=O)cnn1CCC(=O)O	none (no result: G9a block, BAZ2B inh)
c1ccc(CN2CCOCC2)nc1	JMJD2A Tudor 11.2µM (no result: G9a block, BAZ2B inh)
COc1ccccc1N1CCN(CCN(C(=O)c2ccc(I)cc2)c2ccccn2)CC1	G9a block 21µM (no result: JMJD2A Tudor, HP1b binding inh, GLS inhibitor, BAZ2B inh)
Cc1cccc(NC(=O)c2ccccc2C(=O)Nc2cccc(C)c2)c1	none (no result: G9a block, BAZ2B inh)
Cc1cc(/C=C(\C#N)C(=O)NCc2cccs2)c(C)n1-c1ccc([N+](=O)[O-])cc1	none
COc1ccc(C2=NS(=O)(=O)N(C)C(C(=O)NCc3ccco3)=C2)cc1OC	none
Cc1ccc(S(=O)(=O)NN2C(=O)/C(=C/c3ccccn3)SC2=S)cc1	G9a block 40µM
Cc1[nH]c2ccccc2c1C(c1ccncc1)N1CCN(c2ccc(F)cc2)CC1 (centres undefined)	JMJD2A Tudor inconclusive, G9a block inconclusive, BAZ2B inh inconclusive
O=C(/C=C\NCC(=O)c1ccccc1)c1ccc2ccccc2c1	JMJD2A Tudor inconclusive, G9a block 7.9µM
